In the library only some 1.2% were active in any assay of this set; here they are far more common.
GSH fluor: compound fluoresces at 488/530 nm on GSH beads. GSH beads flow cytometry, compound fluorescence 488/530 nm; stronger effect = higher value. fluorescence (KMESF) at 10 µM. 0.25% of 190,000 active; in the data active = fluorescence above about 89;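 note: glutathione beads carrying GST-tagged Bcl family fusion proteins plus one bare bead set; values are compound well signal with DMSO vehicle wells as background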
RGS7-Gao: regulators of human RGS7-Galphao interaction; P09471; Multiplexed bead flow cytometry, RGS7-Galphao binding; actives lie on both sides; binding response (% of control), % at 10 µM; 0.35% of 220,000 active; AID 1439; in the data active = binding response below about 49% or above about 150%; inconclusive = no clear call, values can overlap the other calls; inactive = in between;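 note: fluorescent Galphao held in activated GDP-AlF4 state binding bead-coupled RGS7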
Target sequence (P09471 whole entry, looked up): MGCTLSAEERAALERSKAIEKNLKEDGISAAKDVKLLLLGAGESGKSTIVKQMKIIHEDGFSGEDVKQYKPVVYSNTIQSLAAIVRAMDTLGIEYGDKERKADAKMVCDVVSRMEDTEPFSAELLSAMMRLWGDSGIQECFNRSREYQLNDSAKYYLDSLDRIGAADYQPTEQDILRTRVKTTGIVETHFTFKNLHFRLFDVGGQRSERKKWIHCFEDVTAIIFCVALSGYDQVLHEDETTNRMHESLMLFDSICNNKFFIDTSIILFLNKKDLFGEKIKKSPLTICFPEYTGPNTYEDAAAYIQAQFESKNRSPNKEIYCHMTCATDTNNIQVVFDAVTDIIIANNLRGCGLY
RGS8-Gao: regulators of human RGS8-Galphao interaction | P09471 | multiplexed bead flow cytometry, RGS8-Galphao binding; actives lie on both sides | response (percent of control binding), % at 10 µM | 0.34% of 220,000 active | AID 1423; in the data active = response below about 60% or above about 140%; inactive = in between;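 note: Galphao activated as the GDP aluminium fluoride complex binding bead-coupled RGS8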
RGS4-Gao reg: modulates binding of RGS4 to human Galphao; 0.33% of 220,000 active; AID 1415; binding response (% of control), % at 10 µM; P09471; Multiplexed bead flow cytometry; actives lie on both sides; in the data active = binding response below about 49% or above about 150%; inactive = in between;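 note: fluorescent Galphao activated with aluminum fluoride binding bead-coupled RGS4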
Avidin bead fluor: avidin bead compound fluorescence profile | Avidin beads, compound fluorescence 488/530 nm, flow cytometry; stronger effect = higher value | fluorescence (KMESF) at 10 µM | 0.38% of 220,000 active | AID 1775; in the data active = fluorescence above about 47
RGS16-Gao HTS: regulators of human RGS16-Galphao interaction. bead-based flow cytometry RGS16-Galphao binding, fluorescence; actives lie on both sides. binding response (% of control), % at 10 µM. 0.38% of 220,000 active;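 note: Galphao activated by GDP with aluminum fluoride before binding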
RGS-Gao: modulates binding between human RGS4 and Galphao | shares compounds with RGS16-Gao HTS | multiplexed bead flow cytometry, RGS–Galpha-o binding | RGS4–Galpha-o binding response, % at 10 µM | 99% of 1,600 active;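 note: fluorescently labeled Galpha-o bound to GDP with aluminium fluoride binding biotinylated RGS beads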
Target sequence (P09471 whole entry, looked up): as above
Target sequence (P49798 whole entry, looked up): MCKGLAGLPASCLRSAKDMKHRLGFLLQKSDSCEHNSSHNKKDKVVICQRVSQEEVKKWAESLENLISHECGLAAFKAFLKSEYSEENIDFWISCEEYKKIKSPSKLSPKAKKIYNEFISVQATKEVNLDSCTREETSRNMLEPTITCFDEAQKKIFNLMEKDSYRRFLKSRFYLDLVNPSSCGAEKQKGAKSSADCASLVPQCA
Biotin-avidin: interferes with biotinylated probe binding to avidin beads; shares compounds with RGS16-Gao HTS; streptavidin beads, fluorescein-biotin binding, flow cytometry; inhibition, % at 10 µM; 1,700 tested, under 10 active;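 active = inhibition above 50%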;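 note: median green fluorescence of gated singlet beads compared with DMSO control wells; 0% = DMSO wells and 100% = complete loss of bead fluorescence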
RGS8-Gao single: RGS8-Galphao interaction regulation, single point confirmation; shares compounds with RGS16-Gao HTS; bead-based flow cytometry RGS8-Galphao binding, fluorescence; actives lie on both sides; binding response (% of control), % at 10 µM; 3% of 1,700 active; AID 1836; in the data active = binding response below about 72% or above about 130%; inactive = in between;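 note: Galphao activated as GDP AlF4 complex before binding bead RGS8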
RGS7-Gao single: RGS7-Galphao interaction regulation, single point confirmation. bead-based flow cytometry RGS7-Galphao binding; actives lie on both sides. AID 1837. 7.8% of 1,700 active. shares compounds with RGS16-Gao HTS. response (percent of control binding), % at 10 µM; in the data active = response below about 75% or above about 130%; inactive = in between;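 note: fluorescent Galphao activated with GDP and aluminum fluoride binding bead-coupled RGS7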
RGS16-Gao single: confirmation of regulators of human RGS16-Galphao interaction; AID 1838; response (% of control binding), % at 10 µM; shares compounds with RGS16-Gao HTS; 4% of 1,700 active; bead-based flow cytometry, RGS16-Galphao binding; actives lie on both sides; in the data active = response below about 74% or above about 130%; inactive = in between;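 note: Galphao activated as the GDP aluminium fluoride complex binding bead-coupled RGS16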
RGS4-Gao single: confirmation of regulators of human RGS4-Galphao interaction; shares compounds with RGS16-Gao HTS; RGS4-Galphao binding, multiplexed bead flow cytometry; actives lie on both sides; binding response (% of control), % at 10 µM; 4% of 1,700 active; in the data active = binding response below about 74% or above about 130%; inactive = in between
RGS19-Gao conf: confirmation of regulators of human RGS19-Galphao interaction. shares compounds with RGS16-Gao HTS. bead-based flow cytometry RGS19-Galphao binding; actives lie on both sides. response (percent of control binding), % at 10 µM. 5% of 1,700 active. AID 1841; in the data active = response below about 50% or above about 160%; inactive = in between;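 note: 100% = no compound control and 0% = blank background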
An asterisk follows results filed as active; ? = inconclusive; . = no result given; [ ] = dose if it differs, or a comment. Unless noted, the rule behind the calls is not given here.

SMILES	GSH fluor	RGS7-Gao	RGS8-Gao	RGS4-Gao reg	Avidin bead fluor	RGS16-Gao HTS	RGS-Gao	Biotin-avidin	RGS8-Gao single	RGS7-Gao single	RGS16-Gao single	RGS4-Gao single	RGS19-Gao conf
O=C(CN(Cc1ccccc1C(F)(F)F)C(=O)CNC(=O)c1ccco1)NC1CCCC1	36	171*[activator]	101	113	104*	106	113*	-1	101	106	100	102	107
CC(C)c1cc(C(=O)OCC(=O)NC(=O)NCc2ccco2)c(O)c(C(C)C)c1	9	?	101	103	9	105	.	.	.	.	.	.	.
CC(C)CN(CC(C)C)S(=O)(=O)N1CCC(C(=O)NCc2ccco2)CC1	8	97	105	97	26	108	.	.	.	.	.	.	.
CCCc1cc(-c2nc(-c3ccc(Br)cc3)cs2)ccn1	7	76	68	83	5	-6.4*	83*	-1	101	97	98	99	105
CCOC(=O)c1[nH]c2cc(OC)c(OC)cc2c1NC(=O)CCN1CCSCC1	.	?	21*	17*	0	9.8*	.	-2	95	90	95	95	85
Cc1ccc(-n2c(SCC(=O)Nc3nccs3)nc3c(c2=O)SCC3)cc1	40	97	101	97	12	100	.	.	.	.	.	.	.
CN(C)C(=O)CSc1nnc(-c2ccc(F)cc2)c2ccccc12	.	?	51*	28*	1	31	.	-1	105	111	106	108	97
O=S(=O)(CCc1ccccc1)N1CCOCC1	9	68	69	48*	8	-85	.	-1	97	81	91	84	88
Clc1ccccc1Cn1nnc2c(NCCN3CCOCC3)ncnc21	26	117	141*[activator]	114	16	234	114*	1	103	105	102	103	91
CCOC(=O)/C(=N\Nc1ccccc1)S(=O)(=O)c1ccccc1	40	.	.	.	.	.	.	1	102	99	100	98	101
O=C(COC(=O)C1=COCCO1)NCc1ccc(Cl)cc1	16	103	106	103	12	123	.	.	.	.	.	.	.
O=C(CSc1nnc(Nc2ccccc2)s1)NCc1ccco1	10	106	102	104	12	107	.	.	.	.	.	.	.
COc1cccc(-c2nnc(SCC3CNC(=O)O3)n2-c2ccc(Cl)cc2)c1 (stereo unspecified)	13	104	102	101	13	107	.	.	.	.	.	.	.
CC(CCc1ccccc1)NC(=O)C1CCN(S(=O)(=O)N2CCOCC2)CC1 (stereo unspecified)	24	167*[activator]	160*[activator]	180*[activator]	11	165	.	2	101	97	100	100	99
Cc1cc(-c2csc(N)n2)c(C)n1-c1ccc(Cl)c(Cl)c1	9	106	102	99	6	81	.	.	.	.	.	.	.
Cc1c(Br)c(C(F)(F)F)nn1CC(=O)NCc1ccccc1	19	110	127	109	13	203*[activator]	109*	-1	102	101	102	102	90
COc1cc(OC)cc(-c2nc(-c3ccccc3OC)no2)c1	65	10*	14*	0.9*	-2	3.8*	.	-2	109	109	109	111	110
CC(C)N=C(NS(=O)(=O)c1ccc(Br)cc1)c1ccc(Cl)cc1	10	96	101	100	9	103	.	.	.	.	.	.	.
Cc1nn(CCCC(=O)N2CCN(c3ccc(F)cc3)CC2)c(C)c1[N+](=O)[O-]	15	19*	18*	25*	3	15*	.	0	103	95	100	99	81
CC(=O)Cc1nsc(NC(=O)c2ccc(-c3cc(C(F)(F)F)ccc3Cl)o2)n1	50	100	103	102	8	100	.	.	.	.	.	.	.
Cc1ccc(S(=O)(=O)NCC2CCC(C(=O)NCCCOC(C)C)CC2)cc1 (stereo unspecified)	23	104	106	106	12	114	.	.	.	.	.	.	.
CCCSc1nnc2c(n1)OC(c1cccn1C)N(C(C)=O)c1ccccc1-2 (stereo unspecified)	25	103	105	104	10	108	.	.	.	.	.	.	.
CCOC(=O)C(C(=O)OCC)C1OC(=O)c2cc3c(cc21)C(=O)OC3C(C(=O)OCC)C(=O)OCC (stereo unspecified)	14	359*[activator]	87	141	200*	124	141*	2	89	87	89	91	82
Cc1cc(OCC(=O)NCc2ccncc2)ccc1Cl	12	100	105	102	12	107	.	.	.	.	.	.	.
Cc1cc(=O)c2c(C)ccc(C)c2[nH]1	.	?	94	91	9	92	.	.	.	.	.	.	.
SMILES	GSH fluor	RGS7-Gao	RGS8-Gao	RGS4-Gao reg	Avidin bead fluor	RGS16-Gao HTS	RGS-Gao	Biotin-avidin	RGS8-Gao single	RGS7-Gao single	RGS16-Gao single	RGS4-Gao single	RGS19-Gao conf
CC1=CC(C)C2(COC(=O)Nc3ccccc3)COC(C)C1C2C (stereo unspecified)	11	101	102	105	10	108	.	.	.	.	.	.	.
CC[n+]1c(/C=C/C=C/N(C(C)=O)c2ccccc2)sc2cc(OC)ccc21	6	155*[activator]	93	135	30	143	135*	.	.	.	.	.	.
Cc1cc(NC(=O)c2ccc(C#N)cc2)on1	12	94	99	99	4	105	.	.	.	.	.	.	.
Cc1ccccc1C(=O)NNC(=O)CSc1nc(-c2ccccc2)cc(=O)[nH]1	19	?	97	96	10	95	.	.	.	.	.	.	.
O=C(NCC(=O)N(CC1CCCO1)C(C(=O)NC1CCCCC1)c1ccc(F)cc1)c1ccco1 (stereo unspecified)	10	237*[activator]	94	165*[activator]	175*	106	.	1	99	98	99	99	102
O=C(NC1CCS(=O)(=O)C1)c1ccc(-c2ccc(Br)cc2)o1 (stereo unspecified)	12	99	97	98	38	100	.	.	.	.	.	.	.
